Screening data: PubChem BioAssay, several laboratories
PLCb3 inh: blocks human PLC-beta3 enzyme activity; Q01970; Purified PLC-beta3, fluorogenic substrate, fluorescence; 370,000 compounds, 0.18% hits; AID 720704; inhibition, % at 12.2 µM; in the data active means inhibition above about 11%
GC-B act: GC-B (human) receptor activation. HEK293-GC-B cells, CNP EC30, cGMP TR-FRET; 0% at EC30 CNP, 100% saturating CNP. AID 1920062. 370,000 compounds, 0.11% hits. activation, % at 10 µM;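 active means activation at 10 µM reaching about 35% in either raw or pattern-adjusted values, limit read from the data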
Target sequence (P20594 whole entry, looked up): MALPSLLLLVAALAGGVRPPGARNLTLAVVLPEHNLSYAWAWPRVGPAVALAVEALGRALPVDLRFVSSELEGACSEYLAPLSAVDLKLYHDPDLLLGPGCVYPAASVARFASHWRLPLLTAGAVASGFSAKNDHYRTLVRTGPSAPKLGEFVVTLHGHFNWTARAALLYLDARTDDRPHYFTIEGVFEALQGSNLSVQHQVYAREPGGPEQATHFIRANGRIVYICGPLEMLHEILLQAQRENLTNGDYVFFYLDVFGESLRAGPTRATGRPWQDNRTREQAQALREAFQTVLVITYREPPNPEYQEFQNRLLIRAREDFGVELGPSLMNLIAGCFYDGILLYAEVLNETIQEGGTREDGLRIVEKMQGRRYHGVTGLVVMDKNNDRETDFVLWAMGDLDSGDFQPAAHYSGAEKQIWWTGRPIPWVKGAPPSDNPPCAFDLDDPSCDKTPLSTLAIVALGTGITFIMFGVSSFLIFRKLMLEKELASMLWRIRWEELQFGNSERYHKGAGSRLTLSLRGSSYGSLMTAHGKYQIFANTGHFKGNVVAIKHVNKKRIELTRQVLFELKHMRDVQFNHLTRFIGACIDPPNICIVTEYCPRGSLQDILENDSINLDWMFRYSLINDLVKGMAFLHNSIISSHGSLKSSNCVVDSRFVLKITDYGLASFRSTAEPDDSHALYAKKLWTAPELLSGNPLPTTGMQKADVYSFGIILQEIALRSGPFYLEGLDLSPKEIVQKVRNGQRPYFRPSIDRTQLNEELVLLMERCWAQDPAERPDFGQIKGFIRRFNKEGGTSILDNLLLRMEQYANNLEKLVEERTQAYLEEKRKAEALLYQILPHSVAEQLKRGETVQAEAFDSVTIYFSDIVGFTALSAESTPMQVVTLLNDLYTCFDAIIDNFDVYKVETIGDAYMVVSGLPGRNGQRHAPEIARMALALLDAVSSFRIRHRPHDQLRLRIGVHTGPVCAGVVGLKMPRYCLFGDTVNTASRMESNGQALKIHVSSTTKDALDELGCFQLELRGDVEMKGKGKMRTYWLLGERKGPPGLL
GC-A act: GC-A (human) enzyme activation | 370,000 compounds, 0.14% hits | HEK293 GC-A cells, cGMP TR-FRET, EC30 ANP; 0% at EC30 ANP, 100% saturating ANP | AID 1671463 | activation, % at 10 µM | P16066; in the data active means activation above about 40%
PLC-gamma1 inh: blocks human PLC-gamma1 enzyme activity; P19174; purified PLC-gamma1, fluorogenic substrate, fluorescence; inhibition, % at 12.2 µM; 370,000 compounds, 0.84% hits; in the data active means inhibition above about 9.5%
Rce1 inh: blocks yeast Ras-converting enzyme. yeast membranes, quenched prenylated peptide cleavage fluorescence. calls only. 290,000 compounds, 0.27% hits. AID 2563;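 active means fall in fluorescence gain of 50% or more versus controls, with final raw signal at or below 3038400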
PfM18AAP inh-1: blocks P. falciparum M18 aspartyl aminopeptidase; AID 1822; recombinant PfM18AAP, H-Glu-NHMec fluorogenic cleavage; 290,000 compounds, 1.2% hits; inhibition, % at 7.35 µM;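 active means inhibition above the campaign mean inhibition over all tested compounds plus 3 SD, cut at about 28% in these data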
PfM18AAP inh-2: confirmation of Plasmodium falciparum M18 aspartyl aminopeptidase inhibitors | shares compounds with PfM18AAP inh-1 | 2,400 compounds, 28% hits | inhibition, % at 7.35 µM | recombinant PfM18AAP, H-Glu-NHMec fluorogenic cleavage;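 active means mean inhibition over replicate wells above the hit cutoff set for the earlier primary screen, cut at about 29% in these data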
CTSL1 counter: counter-screen for PFM18AAP inhibitors: confirmation of human cathepsin L inhibitors; shares compounds with PfM18AAP inh-1; purified cathepsin L1, Z-Leu-Arg-MCA fluorescence; inhibition, % at 5.96 µM; 2,400 tested, under 10 active; AID 2178;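 active means average inhibition across replicates above the hit cutoff set in the earlier primary screen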
Numbers stand for hits. Sampled rows, rich in hits. Any-hit rate of the full collection: about 2.2%.

How did NS(=O)(=O)c1ccc(NC(=S)NCCc2ccccc2)cc1 do in these assays?
PLCb3 inh: inactive; GC-B act: inactive; GC-A act: inactive; PLC-gamma1 inh: inactive; Rce1 inh: inactive; PfM18AAP inh-1: 41.0; PfM18AAP inh-2: inactive; CTSL1 counter: inactive

What do the screens show for `CCO[C@@H]1OC(C(=O)O)=C[C@H](c2csc3ccccc23)[C@H]1CCCO`?
PLCb3 inh: inactive; GC-B act: inactive; GC-A act: inactive; PLC-gamma1 inh: inactive; Rce1 inh: inactive; PfM18AAP inh-1: inactive

Results for CCn1c(SCC(=O)c2c(N)n(C3CC3)c(=O)[nH]c2=O)nnc1-c1ccccc1OC ?
PLCb3 inh: inactive; GC-B act: inactive; GC-A act: inactive; PLC-gamma1 inh: inactive

What do the screens show for `S=c1nc(-c2ccccc2)[nH]n1-c1ccccc1`?
PLCb3 inh: inactive; GC-B act: inactive; GC-A act: inactive; PLC-gamma1 inh: inactive; Rce1 inh: inactive; PfM18AAP inh-1: inactive

What do the screens show for `O=C(CN1CCN(c2nc(-c3ccccc3)cs2)CC1)Nc1ccc(F)cc1F`?
PLCb3 inh: inactive; GC-B act: inactive; GC-A act: inactive; PLC-gamma1 inh: inactive

How did O=C(CSc1nc2[nH]ncc2c(=O)[nH]1)N1CCCCC1 do in these assays?
PLCb3 inh: inactive; GC-B act: inactive; GC-A act: inactive; PLC-gamma1 inh: inactive; Rce1 inh: inactive; PfM18AAP inh-1: 34; PfM18AAP inh-2: inactive; CTSL1 counter: inactive

What do the screens show for `C=CCn1c(-c2ccc(OC)c(OC)c2)n[nH]c1=S`?
PLCb3 inh: inactive; GC-B act: inactive; GC-A act: inactive; PLC-gamma1 inh: inactive; Rce1 inh: inactive; PfM18AAP inh-1: 36; PfM18AAP inh-2: inactive; CTSL1 counter: inactive

Results for O=[N+]([O-])c1c(Nc2ccccc2O)cc(Cl)c2nonc12 ?
PLCb3 inh: inactive; GC-B act: 42; GC-A act: inactive; PLC-gamma1 inh: inactive; Rce1 inh: inactive; PfM18AAP inh-1: inactive

What do the screens show for `COc1cc2c(cc1OC)[C@@H]1Cc3cc4c(cc3[C@H](C2)N1C)OCO4`?
PLCb3 inh: inactive; GC-B act: inactive; GC-A act: inactive; PLC-gamma1 inh: inactive; Rce1 inh: inactive; PfM18AAP inh-1: inactive

What do the screens show for `COc1cccc(C(=O)n2cnnc2N)c1OC`?
GC-B act: inactive; GC-A act: inactive; Rce1 inh: inactive; PfM18AAP inh-1: 56; PfM18AAP inh-2: 51; CTSL1 counter: inactive

Results for COc1cc(C(=O)NNc2nc3cc4c(cc3s2)OCO4)cc(OC)c1OC ?
PLCb3 inh: inactive; GC-B act: inactive; GC-A act: inactive; PLC-gamma1 inh: inactive; Rce1 inh: inactive; PfM18AAP inh-1: 40.6; PfM18AAP inh-2: inactive; CTSL1 counter: inactive

Results for O=C(NCc1ccccn1)C(=O)N/N=C/c1ccc2c(c1)OCO2 ?
PLCb3 inh: inactive; GC-B act: inactive; GC-A act: inactive; PLC-gamma1 inh: inactive; Rce1 inh: inactive; PfM18AAP inh-1: 37; PfM18AAP inh-2: inactive; CTSL1 counter: inactive

Results for Cc1nn(CC(=O)N2CCC(N3CCCCC3)CC2)c(=O)c2c1sc1ccccc12 ?
PLCb3 inh: inactive; GC-B act: inactive; GC-A act: inactive; PLC-gamma1 inh: inactive; Rce1 inh: inactive; PfM18AAP inh-1: inactive

Results for Cc1ccc(OCCCCN(C)Cc2ccccc2)c(Br)c1 ?
PLCb3 inh: inactive; GC-B act: inactive; GC-A act: inactive; PLC-gamma1 inh: inactive; Rce1 inh: inactive; PfM18AAP inh-1: inactive

Results for O=C(Nc1cccc(Cl)c1)c1ccc(OC(=S)N2CCOCC2)cc1 ?
PLCb3 inh: inactive; GC-B act: inactive; GC-A act: inactive; PLC-gamma1 inh: inactive; Rce1 inh: inactive; PfM18AAP inh-1: inactive

How did O=C(N/N=C/c1ccccc1)NC1CCCCC1 do in these assays?
PLCb3 inh: inactive; GC-B act: inactive; GC-A act: inactive; PLC-gamma1 inh: inactive; Rce1 inh: inactive; PfM18AAP inh-1: inactive

How did C=CCN1C(=O)[C@H](CC(=O)NCc2cccc3ccccc23)[C@@]2(C(=O)OCC)CCCC=C12 do in these assays?
PLCb3 inh: inactive; GC-B act: inactive; GC-A act: inactive; PLC-gamma1 inh: inactive

What do the screens show for `O=[N+]([O-])c1ccc(S(=O)(=O)NN=Cc2ccc3c(c2)OCO3)cc1`?
PLCb3 inh: inactive; GC-B act: inactive; GC-A act: inactive; PLC-gamma1 inh: inactive

How did CC1CCc2c(sc(NC(=O)CCC(=O)O)c2C(=O)NC2CC2)C1 (stereo not given) do in these assays?
PLCb3 inh: inactive; GC-B act: inactive; GC-A act: inactive; PLC-gamma1 inh: inactive; Rce1 inh: inactive; PfM18AAP inh-1: 41; PfM18AAP inh-2: inactive; CTSL1 counter: inactive

Results for Cc1snc2sc(C(=O)c3ccc(F)cc3)c(N)c12 ?
PLCb3 inh: inactive; GC-B act: inactive; GC-A act: inactive; PLC-gamma1 inh: inactive; Rce1 inh: inactive; PfM18AAP inh-1: 41; PfM18AAP inh-2: inactive; CTSL1 counter: inactive

What do the screens show for `COC(=O)C1=C(O)/C(=C\c2ccc(O)c(OC)c2)N=C1C`?
PLCb3 inh: inactive; GC-B act: inactive; GC-A act: inactive; PLC-gamma1 inh: inactive; Rce1 inh: inactive; PfM18AAP inh-1: 54.9; PfM18AAP inh-2: inactive; CTSL1 counter: inactive

What do the screens show for `O=c1[nH]cnc2[nH]ncc12`?
PLCb3 inh: inactive; GC-B act: inactive; GC-A act: inactive; PLC-gamma1 inh: inactive; Rce1 inh: inactive; PfM18AAP inh-1: 48.9; PfM18AAP inh-2: inactive; CTSL1 counter: inactive

What do the screens show for `Cc1ccc(C(=O)n2cnnc2N)cc1`?
PLCb3 inh: inactive; GC-B act: inactive; GC-A act: inactive; PLC-gamma1 inh: inactive; Rce1 inh: inactive; PfM18AAP inh-1: 41; PfM18AAP inh-2: 47; CTSL1 counter: inactive

What do the screens show for `COC(=O)C1CN(Cc2cn(Cc3ccccc3)nn2)CCS(=O)(=O)N1Cc1ccc(F)cc1` (stereo not given)?
PLCb3 inh: inactive; GC-B act: inactive; GC-A act: inactive; PLC-gamma1 inh: inactive

What do the screens show for `CCOC(=O)C1=NOC(C(C)=O)(C(=O)NC2CCCC2)C1` (stereo not given)?
PLCb3 inh: inactive; GC-B act: inactive; GC-A act: inactive; PLC-gamma1 inh: inactive

What do the screens show for `CC(C)(C)OC(=O)N1c2ccccc2[C@]2(N3CCCC3)C[C@H](C(=O)O)N(C(=O)OC(C)(C)C)[C@H]12`?
PLCb3 inh: inactive; GC-B act: inactive; GC-A act: inactive; PLC-gamma1 inh: inactive

What do the screens show for `COc1cc([N+](=O)[O-])ccc1-c1ccc(/C=N/NC(N)=O)o1`?
PLCb3 inh: inactive; GC-B act: inactive; GC-A act: inactive; PLC-gamma1 inh: inactive; Rce1 inh: inactive; PfM18AAP inh-1: 43.7; PfM18AAP inh-2: inactive; CTSL1 counter: inactive
